Data from PubChem BioAssay AID1159580 (chemical genetic matrix, 2015).
The campaign covered roughly 5,500 compounds. About 2,000 (36%) were called active. About 18% were inconclusive and are not listed. Cut-off read from the data, not from the text of the source: active = normalized growth mostly below about 0.91 (no sharp cut-off); inconclusive = no clear call, values can overlap the other calls; inactive = mostly above about 0.92. The list shows a part of the results.

Assay: chemical genetic growth profiling, strain panel (AID 1159580);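 note: tested at 20 µM; growth read once vehicle control cultures reached saturation at 30 °C; 1 = growth at the plate median or of vehicle wells; lower values mean less growth of the strain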
Conditions: S. cerevisiae deletion strains, growth OD
[1] = locus YAL013W, strain DEP1, active compounds read low
[2] = locus YBR229C, strain ROT2, active compounds read low
[3] = locus YCL061C, strain MRC1, active compounds read low
[4] = locus YDL101C, strain DUN1, active compounds read low
[5] = locus YDR150W, strain NUM1, active compounds read low
[6] = locus YEL061C, strain CIN8, active compounds read low
[7] = locus YGR078C, strain PAC10, active compounds read low
[8] = locus YGR229C, strain SMI1, active compounds read low
[9] = locus YHR030C, strain SLT2, active compounds read low
[10] = locus YHR087W, strain rtc3, active compounds read low
[11] = locus YJR043C, strain POL32, active compounds read low
[12] = locus YJR075W, strain HOC1, active compounds read low
[13] = locus YLR039C, strain RIC1, active compounds read low
[14] = locus YLR058C, strain SHM2 (second series), active compounds read low
[15] = locus YLR085C, strain ARP6, active compounds read low
[16] = locus YLR262C, strain YPT6, active compounds read low
[17] = locus YML094W, strain GIM5, active compounds read low
[18] = locus YMR219W, strain ESC1, active compounds read low
[19] = locus YMR263W, strain SAP30, active compounds read low
[20] = locus YNL153C, strain GIM3, active compounds read low
[21] = locus YNL298W, strain CLA4 (second series), active compounds read low
[22] = locus YNL322C, strain KRE1, active compounds read low
[23] = locus YNR030W, strain Alg12, active compounds read low
[24] = locus YOL006C, strain TOP1, active compounds read low
[25] = locus YPL055C, strain LGE1, active compounds read low
[26] = locus YPL241C, strain CIN2, active compounds read low
[27] = locus YPR135W, strain CTF4, active compounds read low

Measured: normalized growth

COC(=O)c1ccc(C#Cc2ccccc2)o1
active: [1] 0.9 | [2] 0.884 | [3] 0.771 | [4] 0.846 | locus YDL134C, strain PPH21, active compounds read low 0.589 | [6] 0.713 | [7] 0.89 | [9] 0.323 | [10] 0.902 | locus YJL187C, strain SWE1, active compounds read low 0.913 | [11] 0.822 | [12] 0.875 | locus YKL190W, strain CNB1, active compounds read low 0.731 | [13] 0.55 | [15] 0.325 | [16] 0.584 | [17] 0.787 | [18] 0.88 | [19] 0.904 | [20] 0.815 | [21] 0.654 | [23] 0.793 | [24] 0.349 | [25] 0.767 | [26] 0.678 | [27] 0.457
inactive: [5] 0.834 | [8] 0.961 | [14] 0.992 | locus YNL128W, strain TEP1, active compounds read low 0.927 | [22] 0.972

CN(C)/C=C/C(=O)c1ccc(C#Cc2ccccc2)cc1
inactive: locus YAR019C, strain CDC15, active compounds read low 0.982 | locus YBL105C, strain PKC1, active compounds read low 0.986 | locus YBR135W, strain CKS1, active compounds read low 0.967 | locus YBR136W, strain MEC1, active compounds read low 0.984 | locus YBR160W, strain CDC28, active compounds read low 0.97 | locus YDL017W, strain CDC7, active compounds read low 0.977 | locus YDL028C, strain MPS1, active compounds read low 0.98 | [4] 0.982 | locus YDL108W, strain KIN28, active compounds read low 0.986 | locus YDL132W, strain cdc53, active compounds read low 0.968 | locus YDL214C, strain PRR2, active compounds read low 0.987 | locus YDR052C, strain DBF4, active compounds read low 0.974 | locus YDR054C, strain cdc34, active compounds read low 0.975 | locus YDR226W, strain ADK1, active compounds read low 0.972 | locus YDR477W, strain SNF1, active compounds read low 0.958 | locus YER123W, strain YCK3, active compounds read low 0.955 | locus YER133W, strain GLC7, active compounds read low 0.981 | locus YFL009W, strain cdc4, active compounds read low 0.965 | locus YFL029C, strain CAK1, active compounds read low 0.976 | locus YFR003C, strain YPI1, active compounds read low 0.993 | locus YFR019W, strain FAB1, active compounds read low 0.981 | locus YFR028C, strain CDC14, active compounds read low 0.98 | locus YGR040W, strain KSS1, active compounds read low 0.967 | locus YGR052W, strain FMP48, active compounds read low 1.08 | locus YGR092W, strain DBF2, active compounds read low 1.01 | [9] 0.874 | locus YHR079C, strain IRE1, active compounds read low 0.99 | locus YHR082C, strain KSP1, active compounds read low 1.05 | locus YHR205W, strain SCH9, active compounds read low 0.987 | locus YIL147C, strain SLN1, active compounds read low 0.982 | locus YJL095W, strain BCK1, active compounds read low 0.935 | locus YJL128C, strain PBS2, active compounds read low 0.953 | locus YJL157C, strain FAR1, active compounds read low 0.989 | locus YJR016C, strain ILV3, active compounds read low 0.974 | locus YJR066W, strain TOR1 (second series), active compounds read low 0.934 | locus YJR066W, strain TOR1, active compounds read low 0.94 | locus YKL048C, strain ELM1, active compounds read low 0.979 | locus YKL067W, strain YNK1, active compounds read low 0.974 | locus YKL101W, strain HSL1, active compounds read low 0.986 | locus YKL193C, strain SDS22, active compounds read low 0.976 | locus YKL203C, strain TOR2, active compounds read low 1 | locus YLR113W, strain HOG1, active compounds read low 0.972 | locus YLR133W, strain CKI1, active compounds read low 0.987 | locus YLR403W, strain SFP1, active compounds read low 0.97 | locus YML070W, strain DAK1, active compounds read low 0.967 | locus YMR001C, strain CDC5, active compounds read low 0.984 | locus YMR205C, strain PFK2 (second series), active compounds read low 0.994 | locus YMR277W, strain FCP1, active compounds read low 0.973 | locus YNL006W, strain LST8, active compounds read low 0.962 | locus YNL020C, strain ARK1, active compounds read low 0.992 | locus YNL161W, strain CBK1, active compounds read low 0.965 | locus YNL183C, strain NPR1, active compounds read low 0.939 | locus YNL207W, strain RIO2, active compounds read low 0.985 | locus YNL222W, strain SSU72, active compounds read low 0.972 | locus YNL307C, strain MCK1 (second series), active compounds read low 0.994 | locus YOL078W, strain AVO1, active compounds read low 0.98 | locus YOL136C, strain PFK27, active compounds read low 0.976 | locus YOR061W, strain CKA2, active compounds read low 0.979 | locus YOR119C, strain RIO1, active compounds read low 1.04 | locus YOR231W, strain MKK1, active compounds read low 0.931 | locus YOR329C, strain SCD5, active compounds read low 0.98 | locus YPL031C, strain PHO85, active compounds read low 0.968 | locus YPL153C, strain RAD53, active compounds read low 0.939 | locus YPL204W, strain HRR25, active compounds read low 0.94 | locus YPL209C, strain IPL1, active compounds read low 0.981 | locus YPL256C, strain CLN2, active compounds read low 0.98 | locus YPR025C, strain CCL1, active compounds read low 0.977 | locus YPR106W, strain ISR1, active compounds read low 0.985 | locus YPR111W, strain DBF20, active compounds read low 0.97 | strain NNK1, active compounds read low 0.982 | strain TSCII, active compounds read low 0.969

COC(=O)c1ccc(S(=O)(=O)NCc2ccccc2)n1C
inactive: [1] 1.01 | [2] 1.03 | [3] 1.02 | [4] 1.02 | [5] 1.03 | [6] 1.06 | [7] 1.02 | [8] 1.02 | [9] 1.09 | [10] 0.995 | [11] 1.06 | [12] 1.05 | [13] 1.02 | [14] 1.03 | [15] 1.04 | [16] 1.08 | [17] 1.01 | [18] 1.01 | [19] 1.01 | locus YMR307W, strain GAS1, active compounds read low 1.1 | [20] 1.05 | [21] 1.03 | [22] 1.01 | [23] 1.04 | [24] 1.07 | [25] 0.991 | [26] 1.01 | [27] 1.15
